# Data taken from PubChem BioAssay (EPA / NIEHS).
# Values joined by “and” are separate entries in the source; they are usually repeats but may differ in a detail not shown here. Equal entries are not always repeated. Results filed as inconclusive are left out. The source holds several records for some structures; these can differ, active in one and inactive in another. Active and inactive are the calls of the source. How the source made its calls, unless noted: active means hit-call score of the fitted dose curve at least 0.9, where 1 is the maximum; inactive means score below 0.9.
# Experiments:
# [1] = target: Transcriptional activator Myb (Homo sapiens) (UniProt P10242); test: ATG_Myb_CIS: Attagene CIS-FACTORIAL HepG2 Assay for human Myeloblastosis (Myb) Proto-Oncogene Transcription Factor (AID 2282986); conditions: HepG2 Attagene CIS-FACTORIAL Myb reporter transcription; actives raise or lower the signal
# Chain of Transcriptional activator Myb (Homo sapiens) (P10242 whole entry, looked up): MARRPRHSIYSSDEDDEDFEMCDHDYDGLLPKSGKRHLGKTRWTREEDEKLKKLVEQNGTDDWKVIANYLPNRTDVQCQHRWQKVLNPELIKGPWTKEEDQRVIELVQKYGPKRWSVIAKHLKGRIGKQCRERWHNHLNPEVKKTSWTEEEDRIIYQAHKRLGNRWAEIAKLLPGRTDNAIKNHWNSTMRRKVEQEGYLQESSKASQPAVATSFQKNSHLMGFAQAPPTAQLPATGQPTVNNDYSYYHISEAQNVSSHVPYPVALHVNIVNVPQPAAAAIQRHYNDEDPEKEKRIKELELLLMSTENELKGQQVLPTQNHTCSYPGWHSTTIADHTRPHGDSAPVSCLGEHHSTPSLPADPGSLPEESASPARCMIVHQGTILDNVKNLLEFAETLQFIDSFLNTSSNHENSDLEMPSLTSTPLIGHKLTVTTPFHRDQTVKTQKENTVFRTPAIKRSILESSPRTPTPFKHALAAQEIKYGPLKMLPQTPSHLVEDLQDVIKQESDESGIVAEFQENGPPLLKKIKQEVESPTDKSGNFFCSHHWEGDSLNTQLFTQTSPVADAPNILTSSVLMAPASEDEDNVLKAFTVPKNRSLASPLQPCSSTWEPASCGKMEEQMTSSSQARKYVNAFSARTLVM
# In short: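 Endogenous transcription factor activity at a Myb-responsive cis element is reported in human liver HepG2 cells after 24 h chemical treatment. Reporter mRNA is detected by RT-PCR and capillary electrophoresis fluorescence, with DMSO as baseline.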
# [2] = target: Nuclear respiratory factor 1 (Homo sapiens) (UniProt Q16656); test: ATG_NRF1_CIS: Attagene CIS-FACTORIAL HepG2 Assay for human Nuclear Respiratory Factor 1 (NRF1) Orphan Gene (AID 2282987); conditions: HepG2 NRF1 cis-element reporter, Attagene multiplex; actives raise or lower the signal
# Chain of Nuclear respiratory factor 1 (Homo sapiens) (Q16656 whole entry, looked up): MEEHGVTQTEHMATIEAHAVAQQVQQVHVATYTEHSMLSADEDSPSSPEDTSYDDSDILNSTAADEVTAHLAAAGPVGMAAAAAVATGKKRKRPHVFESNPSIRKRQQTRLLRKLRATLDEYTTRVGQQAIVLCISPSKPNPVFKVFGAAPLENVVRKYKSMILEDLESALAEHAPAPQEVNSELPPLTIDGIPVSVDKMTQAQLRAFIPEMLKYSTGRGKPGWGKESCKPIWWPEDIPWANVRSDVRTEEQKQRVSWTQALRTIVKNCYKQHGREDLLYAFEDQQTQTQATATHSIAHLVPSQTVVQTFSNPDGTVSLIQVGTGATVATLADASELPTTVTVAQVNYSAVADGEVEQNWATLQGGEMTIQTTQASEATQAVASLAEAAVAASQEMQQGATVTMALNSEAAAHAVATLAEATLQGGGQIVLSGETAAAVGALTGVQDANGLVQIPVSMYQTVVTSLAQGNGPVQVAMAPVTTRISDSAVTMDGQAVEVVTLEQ
# In short: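 Human hepatoma HepG2 cells carrying transfected promoter-regulated reporter units were incubated with test chemicals for 24 h. Reporter transcripts were measured by RT-PCR plus capillary electrophoresis, and endpoints derived by bidirectional fitting with DMSO as baseline.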
# [3] = target: Myc proto-oncogene protein (Homo sapiens) (UniProt P01106); test: ATG_Myc_CIS: Attagene CIS-FACTORIAL HepG2 Assay for human Myelocytomatosis (Myc) Proto-Oncogene Transcription Factor (AID 2282990); conditions: HepG2, Attagene cis-reporter transcription factor activity; actives raise or lower the signal
# Chain of Myc proto-oncogene protein (Homo sapiens) (P01106 whole entry, looked up): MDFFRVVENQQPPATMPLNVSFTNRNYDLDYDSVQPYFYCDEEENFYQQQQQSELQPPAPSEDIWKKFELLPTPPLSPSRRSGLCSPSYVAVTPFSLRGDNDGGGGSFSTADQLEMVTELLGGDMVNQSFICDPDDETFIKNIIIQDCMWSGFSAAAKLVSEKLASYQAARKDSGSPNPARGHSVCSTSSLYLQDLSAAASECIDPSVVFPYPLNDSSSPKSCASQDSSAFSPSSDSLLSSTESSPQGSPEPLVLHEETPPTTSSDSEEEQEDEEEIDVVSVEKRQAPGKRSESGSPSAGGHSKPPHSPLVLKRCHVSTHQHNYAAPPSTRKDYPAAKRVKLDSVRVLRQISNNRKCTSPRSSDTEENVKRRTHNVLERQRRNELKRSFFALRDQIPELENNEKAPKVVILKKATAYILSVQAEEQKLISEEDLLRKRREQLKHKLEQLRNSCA
# In short: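 Multiplexed cis-reporter transcription in HepG2 cells after 24 h chemical treatment. Reporter mRNA measured by RT-PCR and capillary electrophoresis fluorescence; activity fitted bidirectionally against DMSO control.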
# [4] = ATG_NRF2_ARE_CIS: Attagene CIS-FACTORIAL HepG2 Assay for human Nuclear Factor Erythroid 2 Related Factor 2 (NFR2) response to Antioxidant Response Elements (ARE) (AID 2282992); conditions: HepG2 Attagene ARE/NRF2 reporter, transcription factor activity; actives raise or lower the signal
# In short: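 Multiplexed reporter mRNA profiling in HepG2 after a 24 h chemical exposure. Curves fitted in both directions relative to DMSO negative control.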
# [5] = ATG_Oct_MLP_CIS: Attagene CIS-FACTORIAL HepG2 Assay for human Octamer-Binding Transcription Factor (Oct) (AID 2282993); conditions: HepG2 Attagene cis-factorial Oct reporter, mRNA; actives raise or lower the signal
# In short: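 HepG2 cells transiently transfected with cis-element-driven reporter transcription units (endogenous TF activity); 24 h compound exposure. Reporter mRNA quantified by RT-PCR, 6-FAM labelling, HpaI digestion and capillary electrophoresis; bidirectional fit versus DMSO baseline.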
# [6] = target: Cellular tumor antigen p53 (Homo sapiens) (UniProt P04637); test: ATG_p53_CIS: Attagene CIS-FACTORIAL HepG2 Assay for human p53 Transcription Factor (AID 2282994); conditions: HepG2 p53 cis-element reporter, Attagene mRNA; actives raise or lower the signal
# Chain of Cellular tumor antigen p53 (Homo sapiens) (P04637 whole entry, looked up): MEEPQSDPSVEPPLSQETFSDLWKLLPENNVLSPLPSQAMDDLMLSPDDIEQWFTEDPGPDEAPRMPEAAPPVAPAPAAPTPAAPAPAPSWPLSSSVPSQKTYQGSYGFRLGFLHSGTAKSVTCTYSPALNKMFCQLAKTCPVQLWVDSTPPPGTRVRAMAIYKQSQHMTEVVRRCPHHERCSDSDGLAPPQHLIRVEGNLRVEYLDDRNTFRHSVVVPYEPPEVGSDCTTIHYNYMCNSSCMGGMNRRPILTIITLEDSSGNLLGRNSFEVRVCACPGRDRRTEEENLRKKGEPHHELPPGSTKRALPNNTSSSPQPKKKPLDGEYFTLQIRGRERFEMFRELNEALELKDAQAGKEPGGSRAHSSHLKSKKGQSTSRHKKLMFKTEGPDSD
# In short: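 Multiplexed reporter mRNA assay in human HepG2 liver cells; cis-regulated units report endogenous factor activity. Values come from bidirectional curve fitting against DMSO negative control after 24 h treatment.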
# [7] = BSK_3C_TissueFactor: BioMAP Diversity Plus: 3C Assay for Tissue Factor Biomarker Activity (AID 2282997); conditions: BioMAP 3C HUVEC, tissue factor biomarker readout; actives raise or lower the signal
# In short: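 Primary human umbilical vein endothelial cells in the 3C system were exposed to test chemical for 24 h, then Tissue Factor measured by ELISA. Activity was fitted bidirectionally against DMSO as negative control and baseline.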
# [8] = BSK_3C_uPAR: BioMAP Diversity Plus: 3C Assay for Urokinase-type plasminogen activator receptor (uPAR) Biomarker Activity (AID 2282998); conditions: BioMAP 3C HUVEC, uPAR biomarker ELISA; actives raise or lower the signal
# In short: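 Primary human umbilical vein endothelial cells, 3C system; surface uPAR measured by ELISA 24 h after dosing. Cytotoxicity via SRB total protein in parallel cultures; bidirectional fit against DMSO.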
# [9] = BSK_3C_VCAM1: BioMAP Diversity Plus: 3C Assay for Vascular cell adhesion molecule 1 (VCAM1) Biomarker Activity (AID 2282999); conditions: BioMAP 3C HUVEC, VCAM1 ELISA, cytokine-stimulated; actives raise or lower the signal
# In short: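 Human umbilical vein endothelial cells were dosed with compound for 24 h, after which cell-surface VCAM-1 was quantified by ELISA. Bidirectional curve fitting used DMSO as negative control and activity baseline.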
# [10] = BSK_4H_Eotaxin3: BioMAP Diversity Plus: 4H Assay for Eotaxin 3 Biomarker Activity (AID 2283000); conditions: primary human endothelial cells (HUVEC); actives raise or lower the signal;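 on outcome: CCL26 protein level quantified by ELISA in parallel with SRB cytotoxicity check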
# In short: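 HUVEC, 24 h post-dose, ELISA for Eotaxin-3/CCL26. Gain or loss of signal fitted bidirectionally vs DMSO baseline.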
# [11] = target: human Peroxisome Proliferator-activated Receptor alpha (PPARa), PPARA (gene 5465) (UniProt Q07869); test: ATG_PPARa_TRANS: Attagene TRANS-FACTORIAL HepG2 Assay for human Peroxisome Proliferator-activated Receptor alpha (PPARa) (AID 2283001; active means hit-call score of the fitted dose curve at least 0.9, where 1 is the maximum;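 on AC50: potency for gain of reporter signal over DMSO so agonist or activator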)
# Chain of human Peroxisome Proliferator-activated Receptor alpha (PPARa), PPARA (gene 5465) (Q07869 whole entry, looked up, the tested form may be a part): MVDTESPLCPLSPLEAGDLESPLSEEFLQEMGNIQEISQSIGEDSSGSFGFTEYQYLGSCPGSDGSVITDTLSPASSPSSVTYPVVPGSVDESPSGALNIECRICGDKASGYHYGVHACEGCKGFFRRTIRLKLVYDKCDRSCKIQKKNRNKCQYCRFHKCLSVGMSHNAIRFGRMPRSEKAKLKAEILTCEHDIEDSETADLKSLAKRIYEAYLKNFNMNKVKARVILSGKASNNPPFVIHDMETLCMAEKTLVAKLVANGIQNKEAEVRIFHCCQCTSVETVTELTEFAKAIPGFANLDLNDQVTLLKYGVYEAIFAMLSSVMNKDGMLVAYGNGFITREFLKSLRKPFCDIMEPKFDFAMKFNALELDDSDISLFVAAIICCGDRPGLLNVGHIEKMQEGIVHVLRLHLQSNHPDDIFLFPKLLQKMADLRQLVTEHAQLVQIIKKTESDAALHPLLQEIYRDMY
# In short: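 HepG2 cells transiently transfected with multiplexed GAL4-UAS reporter units and chimeric NR-Gal4 constructs were dosed for 24 h. Reporter mRNA was measured by RT-PCR with fluorescent labelling and capillary electrophoresis; gain of signal fitted against DMSO.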
# [12] = read-out: Intercellular Adhesion Molecule 1 (ICAM1), ICAM1 (gene 3383); test: BSK_3C_ICAM1: BioMAP Diversity Plus: 3C Assay for Intercellular Adhesion Molecule 1 (ICAM1) Biomarker Activity (AID 2283003); conditions: primary human endothelial cells (HUVEC); actives raise or lower the signal
# In short: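 Primary human umbilical vein endothelial cells in the BioMAP 3C system were exposed to chemicals for 24 h, then ICAM-1 was quantified by ELISA. Activity was fitted bidirectionally against the DMSO negative control baseline.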
# [13] = target: human Retinoic Acid Receptor beta (RARb), RARB (gene 5915) (UniProt P10826); test: ATG_RARb_TRANS: Attagene TRANS-FACTORIAL HepG2 Assay for human Retinoic Acid Receptor beta (AID 2283004; active means hit-call score of the fitted dose curve at least 0.9, where 1 is the maximum)
# Chain of human Retinoic Acid Receptor beta (RARb), RARB (gene 5915) (P10826 whole entry, looked up, the tested form may be a part): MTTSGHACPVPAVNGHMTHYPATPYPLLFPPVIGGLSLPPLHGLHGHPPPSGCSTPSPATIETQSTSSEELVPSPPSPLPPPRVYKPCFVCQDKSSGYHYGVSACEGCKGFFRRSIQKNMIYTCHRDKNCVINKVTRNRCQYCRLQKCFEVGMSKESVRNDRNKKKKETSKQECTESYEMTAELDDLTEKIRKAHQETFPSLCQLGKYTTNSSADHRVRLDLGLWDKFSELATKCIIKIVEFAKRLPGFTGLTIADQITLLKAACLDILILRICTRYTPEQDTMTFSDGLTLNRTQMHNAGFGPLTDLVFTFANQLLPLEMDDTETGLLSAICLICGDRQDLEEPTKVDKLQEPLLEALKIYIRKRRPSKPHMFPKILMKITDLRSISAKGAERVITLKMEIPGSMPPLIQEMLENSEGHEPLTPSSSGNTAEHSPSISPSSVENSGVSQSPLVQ
# In short: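 HepG2 cells transiently transfected with multiplexed GAL4-UAS reporter units expressing chimeric NR–Gal4 fusions; 24 h compound exposure. Reporter mRNA quantified by RT-PCR, 6-FAM labelling, HpaI digestion and capillary electrophoresis; gain-of-signal fitted against DMSO baseline.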
# [14] = target: Retinoic acid receptor alpha (Homo sapiens) (UniProt P10276); test: ATG_RARa_TRANS: Attagene TRANS-FACTORIAL HepG2 Assay for human Retinoic Acid Receptor alpha (RARa) (AID 2283005; active means hit-call score of the fitted dose curve at least 0.9, where 1 is the maximum)
# Chain of Retinoic acid receptor alpha (Homo sapiens) (P10276 whole entry, looked up, the tested form may be a part): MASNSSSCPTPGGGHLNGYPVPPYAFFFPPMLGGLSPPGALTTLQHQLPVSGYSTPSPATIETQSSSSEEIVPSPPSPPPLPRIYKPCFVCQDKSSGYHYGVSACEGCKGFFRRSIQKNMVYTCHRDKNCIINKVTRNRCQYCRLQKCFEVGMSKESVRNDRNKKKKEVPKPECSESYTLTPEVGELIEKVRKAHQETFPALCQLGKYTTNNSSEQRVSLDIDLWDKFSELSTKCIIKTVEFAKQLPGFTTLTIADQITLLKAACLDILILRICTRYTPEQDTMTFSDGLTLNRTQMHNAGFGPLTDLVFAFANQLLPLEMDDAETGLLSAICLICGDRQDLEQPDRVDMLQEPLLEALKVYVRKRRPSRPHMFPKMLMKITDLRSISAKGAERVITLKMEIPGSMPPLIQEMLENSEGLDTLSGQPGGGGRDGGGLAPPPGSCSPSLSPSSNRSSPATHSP
# In short: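 HepG2 cells transiently transfected with multiple reporter units expressing chimeric RARα-GAL4 fusion, with GAL4-UAS-driven reporters. After 24 h compound exposure, reporter mRNA induction quantified by RT-PCR and capillary electrophoresis with fluorescent labeling; gain-of-signal fitted relative to DMSO control.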
# [15] = target: Peroxisome proliferator-activated receptor gamma (Homo sapiens) (UniProt P37231); test: ATG_PPARg_TRANS: Attagene TRANS-FACTORIAL HepG2 Assay for human Peroxisome Proliferator-activated Receptor-gamma (PPARg) (AID 2283007; active means hit-call score of the fitted dose curve at least 0.9, where 1 is the maximum)
# In short: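 Human hepatoma HepG2, transient MRTU transfection, 24 h treatment. mRNA reporter signal by RT-PCR plus capillary electrophoresis, fluorescence detection; fitted for increase over DMSO negative control.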
# [16] = target: Nuclear receptor subfamily 1 group I member 2 (Homo sapiens) (UniProt O75469); test: ATG_PXR_TRANS: Attagene TRANS-FACTORIAL HepG2 Assay for human Pregnane X Receptor (PXR) (AID 2283008; active means hit-call score of the fitted dose curve at least 0.9, where 1 is the maximum)
# Chain of Nuclear receptor subfamily 1 group I member 2 (Homo sapiens) (O75469 whole entry, looked up, the tested form may be a part): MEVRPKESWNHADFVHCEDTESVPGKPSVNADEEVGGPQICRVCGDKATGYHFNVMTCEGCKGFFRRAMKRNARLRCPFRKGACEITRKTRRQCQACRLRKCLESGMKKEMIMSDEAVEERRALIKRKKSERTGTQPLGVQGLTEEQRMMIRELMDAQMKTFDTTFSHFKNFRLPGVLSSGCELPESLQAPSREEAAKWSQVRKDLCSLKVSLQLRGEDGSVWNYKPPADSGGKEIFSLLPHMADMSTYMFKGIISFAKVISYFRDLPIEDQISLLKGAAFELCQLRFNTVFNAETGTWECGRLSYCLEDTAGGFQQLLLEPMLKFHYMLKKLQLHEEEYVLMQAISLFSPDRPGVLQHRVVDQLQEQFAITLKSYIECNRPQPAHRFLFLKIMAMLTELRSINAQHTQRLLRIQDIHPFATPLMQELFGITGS
# In short: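 Measures mRNA induction of a GAL4-UAS-driven reporter in human HepG2 cells transiently expressing PXR fused to Gal4, following 24 h treatment. DMSO served as negative control and baseline.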
# [17] = target: human Retinoic Acid Receptor gamma (RARg), RARG (gene 5916) (UniProt P13631); test: ATG_RARg_TRANS: Attagene TRANS-FACTORIAL HepG2 Assay for human Retinoic Acid Receptor gamma (RARg) (AID 2283009; active means hit-call score of the fitted dose curve at least 0.9, where 1 is the maximum)
# Chain of human Retinoic Acid Receptor gamma (RARg), RARG (gene 5916) (P13631 whole entry, looked up, the tested form may be a part): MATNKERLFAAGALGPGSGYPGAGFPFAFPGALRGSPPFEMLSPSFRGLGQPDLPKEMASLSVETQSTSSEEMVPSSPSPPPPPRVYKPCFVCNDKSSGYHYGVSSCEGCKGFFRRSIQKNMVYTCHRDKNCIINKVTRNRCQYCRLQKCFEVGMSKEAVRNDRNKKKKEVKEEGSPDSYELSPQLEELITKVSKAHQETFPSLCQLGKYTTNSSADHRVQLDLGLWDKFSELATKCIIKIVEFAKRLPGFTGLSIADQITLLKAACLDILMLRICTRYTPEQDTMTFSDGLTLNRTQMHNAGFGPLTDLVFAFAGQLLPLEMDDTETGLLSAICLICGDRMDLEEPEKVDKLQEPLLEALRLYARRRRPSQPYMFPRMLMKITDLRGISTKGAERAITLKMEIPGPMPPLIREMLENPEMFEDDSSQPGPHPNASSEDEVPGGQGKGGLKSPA
# In short: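 HepG2 cells transiently transfected with multiplexed reporter units expressing chimeric RARg-GAL4 and GAL4-UAS-driven reporters; 24 h compound exposure. Reporter mRNA quantified by RT-PCR with fluorescent labelling and capillary electrophoresis; gain-of-signal fitted relative to DMSO baseline.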
# [18] = BSK_3C_Proliferation: Cell Proliferation Assessment in the BioMAP Diversity Plus: 3C Assay (AID 2283006); conditions: primary human endothelial cells (HUVEC);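 further: potency may reflect either rise or fall in cell number versus DMSO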
# In short: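 Human umbilical vein endothelial cells were grown sub-confluent and exposed to chemical for 48 h, then fixed with 10% TCA and stained with 0.1% sulforhodamine B; absorbance at 560 nm gave relative cell number, fitted bidirectionally against DMSO baseline.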
# [19] = target: human Peroxisome Proliferator-activated Receptor delta (PPARd), PPARD (gene 5467) (UniProt Q03181); test: ATG_PPARd_TRANS: Attagene TRANS-FACTORIAL HepG2 Assay for human Peroxisome Proliferator-activated Receptor delta (PPARd) (AID 2283002; active means hit-call score of the fitted dose curve at least 0.9, where 1 is the maximum)
# Chain of human Peroxisome Proliferator-activated Receptor delta (PPARd), PPARD (gene 5467) (Q03181 whole entry, looked up, the tested form may be a part): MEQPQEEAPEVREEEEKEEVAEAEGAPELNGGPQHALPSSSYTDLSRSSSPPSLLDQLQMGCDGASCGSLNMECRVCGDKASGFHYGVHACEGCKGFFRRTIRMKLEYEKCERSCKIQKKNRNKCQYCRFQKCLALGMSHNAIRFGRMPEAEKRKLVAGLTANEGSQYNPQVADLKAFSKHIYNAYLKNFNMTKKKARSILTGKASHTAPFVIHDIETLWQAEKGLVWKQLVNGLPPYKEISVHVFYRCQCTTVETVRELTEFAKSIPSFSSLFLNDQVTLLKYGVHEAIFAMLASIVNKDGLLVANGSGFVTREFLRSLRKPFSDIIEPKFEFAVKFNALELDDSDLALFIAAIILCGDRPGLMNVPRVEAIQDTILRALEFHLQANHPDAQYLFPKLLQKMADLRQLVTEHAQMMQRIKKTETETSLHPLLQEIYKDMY
# In short: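 Multiplexed trans-activation format: HepG2 liver cells expressing exogenous NR-Gal4 chimeras and GAL4-UAS reporters were exposed for 24 h. Reporter mRNA was detected by RT-PCR with capillary electrophoresis fluorescence; activity fitted as gain of signal relative to DMSO.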
compound,measurement,setting,value
CC(Oc1ccc(Cl)cc1Cl)C(=O)O (configuration not stated),outcome,[1],inactive
same,outcome,[2],inactive
same,outcome,[3],inactive
same,outcome,[4],inactive
same,outcome,[5],inactive
same,outcome,[6],inactive
same,outcome,[7],inactive
same,outcome,[8],inactive
same,outcome,[9],inactive
same,outcome,[10],inactive
same,outcome,[11],inactive
same,outcome,[12],inactive
same,outcome,[13],inactive
same,outcome,[14],inactive
same,AC50,[15],39.1 µM (active)
same,outcome,[16],inactive
same,outcome,[17],inactive
COP(N)(=O)SC (configuration not stated),outcome,[1],inactive
same,outcome,[2],inactive
same,outcome,[3],inactive
same,outcome,[4],inactive
same,outcome,[5],inactive
same,outcome,[6],inactive
same,outcome,[7],inactive
same,outcome,[8],inactive
same,outcome,[9],inactive
same,outcome,[10],inactive
same,outcome,[11],inactive
same,outcome,[12],inactive
same,outcome,[14],inactive
same,outcome,[15],inactive
same,outcome,[16],inactive
same,outcome,[17],inactive
CCCCC(CC)COC(=O)c1ccccc1C(=O)OCC(CC)CCCC (configuration not stated),outcome,[1],inactive
same,outcome,[2],inactive
same,outcome,[3],inactive
same,outcome,[4],inactive
same,outcome,[5],inactive
same,outcome,[6],inactive
same,outcome,[7],inactive
same,outcome,[8],inactive
same,outcome,[9],inactive
same,outcome,[10],inactive
same,outcome,[11],inactive
same,outcome,[12],inactive
same,outcome,[14],inactive
same,AC50,[18],12.7 µM (active)
same,AC50,[15],39 µM (active)
same,AC50,[16],32.9 µM (active)
same,outcome,[17],inactive
CC1COC(Cn2cncn2)(c2ccc(Oc3ccc(Cl)cc3)cc2Cl)O1 (configuration not stated),outcome,[1],inactive
same,outcome,[2],inactive
same,outcome,[3],inactive
same,AC50,[4],1.88 µM (active)
same,AC50,[5],2.45 µM (active)
same,outcome,[6],inactive
same,AC50,[7],31.5 µM (active)
same,AC50,[8],28.4 µM (active)
same,AC50,[9],29.8 µM (active)
same,AC50,[10],32.9 µM (active)
same,outcome,[19],inactive
same,AC50,[12],36.2 µM (active)
same,outcome,[13],inactive
same,outcome,[14],inactive
same,outcome,[15],inactive
same,outcome,[16],inactive
same,outcome,[17],inactive
N#CC(CCc1ccc(Cl)cc1)(Cn1cncn1)c1ccccc1 (configuration not stated),outcome,[1],inactive
same,outcome,[2],inactive
same,outcome,[3],inactive
same,AC50,[4],10.3 µM (active)
same,outcome,[5],inactive
same,outcome,[6],inactive
same,outcome,[7],inactive
same,outcome,[8],inactive
same,outcome,[9],inactive
same,outcome,[10],inactive
same,outcome,[19],inactive
same,outcome,[12],inactive
same,outcome,[13],inactive
same,outcome,[14],inactive
same,outcome,[15],inactive
same,outcome,[16],inactive
same,outcome,[17],inactive
Cc1cc(Cl)ccc1OCC(=O)O,outcome,[1],inactive
same,outcome,[2],inactive
same,outcome,[3],inactive
same,outcome,[4],inactive
same,outcome,[5],inactive
same,outcome,[6],inactive
same,outcome,[7],inactive
same,outcome,[8],inactive
same,outcome,[9],inactive
same,outcome,[10],inactive
same,outcome,[11],inactive
same,outcome,[12],inactive
same,outcome,[15],inactive
same,outcome,[16],inactive
CCCCOC(=O)c1ccccc1C(=O)OCCCC,outcome,[1],inactive
same,outcome,[2],inactive
same,outcome,[3],inactive
same,AC50,[4],62.4 µM (active) [middle of 5 runs]
same,outcome,[5],inactive
same,outcome,[6],inactive
same,outcome,[7],inactive
same,outcome,[8],inactive
same,outcome,[9],inactive
same,outcome,[10],inactive
same,outcome,[11],inactive
same,outcome,[12],inactive
same,outcome,[14],inactive
same,AC50,[15],44.9 µM (active) and 43.7 µM (active)
same,outcome,[15],inactive
same,AC50,[16],56.4 µM (active)
same,outcome,[16],inactive
same,outcome,[17],inactive
CN(C)C(=S)SSC(=S)N(C)C,outcome,[1],inactive
same,outcome,[2],inactive
same,outcome,[3],inactive
same,outcome,[4],inactive
same,outcome,[5],inactive
same,outcome,[6],inactive
same,AC50,[7],31.4 µM (active)
same,AC50,[8],29.4 µM (active)
same,AC50,[9],16.9 µM (active)
same,AC50,[10],33.1 µM (active)
same,outcome,[11],inactive
same,outcome,[19],inactive
same,AC50,[12],32.1 µM (active)
same,outcome,[13],inactive
same,outcome,[16],inactive
same,outcome,[17],inactive
N#Cc1cc(Br)c(O)c(Br)c1,outcome,[1],inactive
same,outcome,[2],inactive
same,outcome,[3],inactive
same,AC50,[4],26.7 µM (active)
same,AC50,[5],40.1 µM (active)
same,outcome,[6],inactive
same,outcome,[7],inactive
same,AC50,[8],32.5 µM (active)
same,outcome,[9],inactive
same,outcome,[10],inactive
same,AC50,[11],15.9 µM (active)
same,outcome,[12],inactive
same,AC50,[15],29.9 µM (active)
same,outcome,[16],inactive
